# Assay outcomes as filed in PubChem.
# ABCB6 inh 2 – ABCB6 transporter inhibitors, primary screen, K562-ABCB6 cells, flow cytometry, MLPCN library; ATP-binding cassette sub-family B member 6 (Homo sapiens), Q9NP58; fluorescence ratio to DMSO, % at 10 µM; 360,000 tested, 0.19% active; K562-ABCB6 porphyrin accumulation, 1 h; active compounds read low;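 active = fluorescence ratio to DMSO below 75%, the collection mean minus 3 SD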;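 also: signal is porphyrin accumulated inside mitochondria; 100% equals median channel fluorescence of DMSO control wells; lower ratio means ABCB6 inhibition with less porphyrin fluorescence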
# Target sequence (Q9NP58 whole entry, looked up): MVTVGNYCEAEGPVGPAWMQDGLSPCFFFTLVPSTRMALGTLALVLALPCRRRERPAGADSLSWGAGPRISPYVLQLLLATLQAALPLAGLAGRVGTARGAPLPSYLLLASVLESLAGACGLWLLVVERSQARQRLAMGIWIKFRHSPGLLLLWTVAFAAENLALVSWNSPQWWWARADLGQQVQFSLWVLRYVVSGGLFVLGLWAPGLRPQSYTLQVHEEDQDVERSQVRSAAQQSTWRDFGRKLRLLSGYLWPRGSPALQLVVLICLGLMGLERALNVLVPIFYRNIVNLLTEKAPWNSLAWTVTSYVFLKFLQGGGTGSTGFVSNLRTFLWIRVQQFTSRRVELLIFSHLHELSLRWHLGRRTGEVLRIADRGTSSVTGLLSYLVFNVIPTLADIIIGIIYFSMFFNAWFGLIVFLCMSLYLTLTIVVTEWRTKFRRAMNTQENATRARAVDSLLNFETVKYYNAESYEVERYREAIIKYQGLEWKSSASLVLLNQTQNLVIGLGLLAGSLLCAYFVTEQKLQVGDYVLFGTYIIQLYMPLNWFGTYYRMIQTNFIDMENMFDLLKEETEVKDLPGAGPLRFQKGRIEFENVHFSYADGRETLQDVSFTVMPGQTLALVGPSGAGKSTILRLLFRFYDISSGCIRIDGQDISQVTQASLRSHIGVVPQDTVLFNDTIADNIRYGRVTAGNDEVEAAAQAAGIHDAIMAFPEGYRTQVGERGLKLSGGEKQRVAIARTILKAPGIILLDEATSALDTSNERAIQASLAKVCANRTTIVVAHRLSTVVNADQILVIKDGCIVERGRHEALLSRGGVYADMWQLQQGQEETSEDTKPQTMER
# Exocytosis inh – LAMP-1 surface exposure blockers, TALL-104 cells – cell-based, flow cytometry, MLPCN library, primary screen. TALL-104 LAMP-1 surface exposure; cells stimulated with thapsigargin and PMA. inhibition, % at 10 µM. 360,000 tested, 0.66% active;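 active = inhibition above about 55%, limit read from the data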
# PG9 Ab binder – binders of HIV-1 gp120 antibody PG9, primary screen, biochemical, TR-FRET | HIV-1 gp120 / PG9 antibody interaction | TR-FRET gp120-PG9 antibody binding | inhibition, % at 6.7 µM | 360,000 tested, 0.43% active | AID 624416, 2012; in the data active = inhibition above about 8.5%
# rCAG RNA binder – binders of r(CAG) RNA repeats, primary screen, biochemical, fluorescence; r(CAG) RNA repeat, TO-PRO-1 dye displacement fluorescence; inhibition, % at 3 µM; 370,000 tested, 1.3% active; AID 651821, 2012;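 active = inhibition above the plate cutoff, the mean of all test compounds on that plate plus 3 SD, cut at about 35% in these data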;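 also: 0% = DMSO alone and 100% = 100 µM mitoxantrone as full dye displacement; higher means more dye released from RNA so lower well fluorescence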
# ABCB6 inh CP1 – ABCB6 transporter inhibitors, confirmation, K562-ABCB6 cells, flow cytometry, cherry pick 1 | shares compounds with ABCB6 inh 2 | K562-ABCB6 porphyrin accumulation, 1 h; active compounds read low | ratio response (% of DMSO), % at 10 µM | 700 tested, under 10 active;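 active = repeat-averaged ratio response below 75% of DMSO, the collection mean minus 3 SD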;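 also: median porphyrin fluorescence at 575 nm with 488 nm excitation from mitochondria; lower ratio means less porphyrin signal so ABCB6 inhibition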
# The depositor's hits bear a star; x = not tested or not shown. The list is not random: actives were taken first. Their share in the collection is about 2.5%.
SMILES,ABCB6 inh 2,Exocytosis inh,PG9 Ab binder,rCAG RNA binder,others
O=C(CNCc1c(F)cccc1F)N1CCC2(CC1)OCCO2,x,x,x,0,
O=C1C(=O)c2ccccc2-c2ccccc21,105,85*,-2,6,
Cc1ccc([C@@H]2C[C@H]3[C@@H](CN2S(=O)(=O)c2ccc(Cl)cc2)C(=O)C[C@@H](c2ccccc2F)N3S(=O)(=O)c2ccc(C)cc2)cc1,97,-4,-1,14,
CN1CCCC1CCOC(C)(c1ccccc1)c1ccc(Cl)cc1 (stereo unspecified),97,6,-2,5,
CC1CCC(C(C)C)C(OC(=O)Cn2c(COc3ccccc3)[n+](C)c3ccccc32)C1 (stereo unspecified),97,84*,-1,10,
CCOC(=O)C1(CCOc2ccccc2)CCN(Cc2cccc(O)c2)CC1,100,90*,-3,-10,
O=c1c2ccccc2[se]n1-c1ccccc1,95,82*,-2,5,
Cc1ccc(N2C(=O)NC(=O)/C(=C/c3ccc(-c4ccc(C(=O)O)c(Cl)c4)o3)C2=O)cc1,96,10,0,18,
C/C(=N\NC(=O)c1ccccc1O)c1c(O)n(Cc2ccccc2)c(=O)[nH]c1=O,638,3,0,86*,
N#CC(C#N)=NNc1ccc(S(N)(=O)=O)cc1,92,-1,-3,67*,
Cc1cccc(N2C(=O)/C(=C/c3ccc(CN(CCC#N)S(C)(=O)=O)o3)C(=O)NC2=S)c1,101,-2,-1,66*,
CCN(CC)c1nc2c(C)cccn2c(=O)c1C=C1C(=O)NC(=O)NC1=O,38*,0,-2,-5,
O=C1/C(=C\c2ccc(Cl)c(Cl)c2)N2CCC1CC2,98,94*,-2,-4,
O=C1/C(=C\c2ccncc2)N2CCC1CC2,102,0,-3,0,
O=c1c2ccccc2[nH]c(=S)n1-c1cccc(C(F)(F)F)c1,96,0,1,6,
COC(=O)C1=C(C(=O)OC)SC2(S1)C(C(=O)OC)=C(C(=O)OC)Sc1c2ssc1=O,106,100*,0,11,
CC(C)C[C@H]1N=C(c2ccccc2)c2ccccc2N(CC(=O)NC(C)(C)C)C1=O,x,x,x,2,
COC(=O)c1c2[n+](cc3cc(OC)c(OC)cc13)CCc1cc(OC)c(OC)cc1-2,100,-5,-2,4,
O=C1C(Br)C2CCC1C2C(=O)O (stereo unspecified),96,1,1,2,
Nc1ncnc2c1ncn2[C@@H]1O[C@H](C(=O)NCCc2ccc(F)cc2)[C@@H](O)[C@H]1O,99,-2,0,2,
Cc1cccc(N2C(=O)NC(=O)/C(=C\c3cccn3-c3ccc(Cl)cc3)C2=O)c1,107,73*,1,15,
COC(=O)C1CN(C#N)N(c2ccc(Cl)cc2)C12c1ccccc1-c1ccccc12 (stereo unspecified),90,69*,x,x,
CC(C)CCNC(=O)c1c(N)n(Cc2ccc3c(c2)OCO3)c2nc3ccccc3nc12,94,56*,-2,23,
Cc1ccc(N2C(=O)NC(=O)/C(=C\C=C\c3ccco3)C2=O)cc1,100,90*,-3,28,
O=C1NC(=O)N(Cc2ccc(F)cc2)C(=O)/C1=C/c1cccs1,99,56*,-2,21,
SMILES,ABCB6 inh 2,Exocytosis inh,PG9 Ab binder,rCAG RNA binder,others
CCOC(=O)C1(CCOc2ccccc2)CCN(Cc2ccccc2OC)CC1,99,34,-1,-8,
C[C@@H]1CN([C@H](C)CO)C(=O)c2c(c3ccccc3n2C)-c2ccccc2CO[C@H]1CN(C)Cc1ccc2c(c1)OCCN2C,97,0,0,1,
CSc1ccc(NC(=O)C2(C)CCN2C(=O)C2(c3ccccc3)CC2)cc1 (stereo unspecified),97,-4,0,0,
O=C1NC(=O)N(c2ccc(Cl)cc2)C(=O)/C1=C\c1ccc(Sc2nc3ccccc3[nH]2)o1,101,-2,2,49*,
CCOc1cc2c(cc1OCC)-n1cccc1C(c1ccccc1OC)NC2 (stereo unspecified),73*,-7,0,-3,ABCB6 inh CP1=98
C=CCN(CC#CCO)Cc1ccc(OC)cc1OC,x,x,x,2,
C=CCN1C(=O)NC(=O)/C(=C/C=C/c2ccccc2)C1=O,95,0,0,11,
CCOC(=O)c1c(-n2c(C)cc(/C=C3\C(=O)NC(=O)N(C)C3=O)c2C)sc2c1CCCC2,94,57*,-2,0,
Clc1ccc(C(c2ccc(Cl)cc2)n2cc[n+](CC(OCc3ccc(Cl)cc3Cl)c3ccc(Cl)cc3Cl)c2)cc1 (stereo unspecified),96,-8,-2,16,
O=C1NC(=O)N(CCc2ccc(F)cc2)C(=O)/C1=C\C=C\c1ccccc1,93,66*,0,8,
Cc1cc(C)cc(N2C(=O)NC(=O)/C(=C/c3cccn3-c3ccc(Cl)cc3)C2=O)c1,91,13,-2,7,
O=c1[nH]c(O)c(/C=C2/C=CC(c3cc(Cl)ccc3Cl)=N2)c(=O)[nH]1,112,92*,0,16,
CC1c2ccccc2-n2nncc2CN1C (stereo unspecified),103,6,-3,0,
O=C1NC(=O)C(=Cc2ccc(Sc3ccccc3)o2)C(=O)N1,87,98*,4,7,
Cc1ccc(/C=C2\C(=O)NC(=O)N(CCc3ccc(F)cc3)C2=O)s1,100,92*,0,12,
CN1/C(=C\C=C2C(=O)NC(=O)NC2=O)C(C)(C)c2ccccc21,104,0,-3,-61,
O=C(N/N=C/c1c(O)n(Cc2ccc(F)cc2)c(=O)[nH]c1=O)c1ccccc1,96,8,-1,19,
C/C(=N\NC(=O)c1ccncc1)c1c(O)n(Cc2ccccc2)c(=O)[nH]c1=O,102,-4,-2,12,
CCN1/C(=C/C=C/C2=[N+](CC)c3ccccc3C2(C)C)C(C)(C)c2ccccc21,x,69*,4,-76,
O=C1NC(=O)N(c2ccccc2)C(=O)/C1=C/C=C/c1ccco1,100,19,-3,12,
CC1(C)C(C(=O)N2CCN(c3ccc(Cl)cc3)CC2)C1(C)C,97,5,1,-9,
COc1ccc(-[n+]2c(-c3ccccc3)cc(-c3ccc(C)cc3)cc2-c2ccccc2)cc1,98,74*,-2,11,
Nc1ccccc1N=Cc1c(O)n(CCC2=CCCCC2)c(=O)[nH]c1=O,91,-3,1,4,
